According to PubChem BioAssay (NCI):
The panel holds about 79,000 compounds, 15% with a hit somewhere; the sample as a whole holds those more often. Cut-off read from the data, not from the text of the source: active = growth inhibition above about 70%; inactive = the rest.

How the values were obtained:
[1] = NCI Yeast Anticancer Drug Screen. Data for the rad50 strain (AID 155);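 note: 0% = growth of vehicle-only cultures of the same strain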; conditions: S. cerevisiae rad50 strain growth inhibition; at 50.0 µM; stronger effect = higher value
Outline: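 Readout: growth inhibition relative to vehicle-treated cultures. Compound exposure was carried out in a genetically defined yeast strain deficient in DNA damage repair.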

[2] = NCI Yeast Anticancer Drug Screen. Data for the mec2-1 strain (AID 157); conditions: S. cerevisiae mec2-1 strain, at 50.0 µM, stronger effect = higher value
Outline: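 Strain: mec2-1 (DNA repair/cell cycle alteration). Compound exposure, then growth measured; inhibition expressed relative to vehicle.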

[3] = NCI Yeast Anticancer Drug Screen. Data for the sgs1 mgt1 strain (AID 161);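 note: 0% = growth of cultures given vehicle only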; conditions: S. cerevisiae sgs1 mgt1 strain, at 50.0 µM, stronger effect = higher value
Outline: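 Read-out: growth inhibition vs vehicle controls. Cells: mutant yeast strain deficient in DNA damage repair.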

[4] = NCI Yeast Anticancer Drug Screen. Data for the cln2 rad14 strain (AID 165);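 note: 0% = growth equal to vehicle treated cultures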; conditions: S. cerevisiae cln2 rad14 strain, at 50.0 µM, stronger effect = higher value
Outline: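 Compounds are applied to the cln2 rad14 yeast strain, and growth is then compared with that of vehicle-treated cultures to give inhibition.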

[5] = NCI Yeast Anticancer Drug Screen. Data for the bub3 strain (AID 167); conditions: S. cerevisiae bub3 mutant strain, at 50.0 µM, stronger effect = higher value
Outline: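 Readout: yeast growth inhibition, expressed relative to vehicle-only wells. The test organism is a mutant strain from a panel with lesions in DNA repair or checkpoint genes.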

[6] = NCI Yeast Anticancer Drug Screen. Data for the mlh1 rad18 strain (AID 175); conditions: S. cerevisiae mlh1 rad18 strain growth inhibition; at 50.0 µM; stronger effect = higher value
Outline: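 Read-out is yeast growth inhibition, calculated against vehicle-only controls. The compound was applied to a strain engineered with DNA damage repair alterations.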

Measured: growth inhibition

Cc1[nH]c2ccccc2c1C1=CC(=O)N(c2ccccc2)C1=O
inactive: [1] -24.1% | [2] -23.6% | [3] 9.3% | [4] 21.4% | [5] -4.7% | [6] -7.9%

CCOC(=O)c1nc[nH]c1C(=O)OCC
inactive: [1] 17.5% | [2] -7.25% | [3] -6.1% | [4] 11% | [5] -1.35% | [6] 12%

Cc1ccc(S(=O)(=O)N(c2cc(C)ccc2C)c2ccccc2N)cc1
inactive: [1] 58.6% | [2] 50.9% | [3] 41.8% | [4] 49.9% | [5] 20.9% | [6] 25.2%

Cc1cc(N2CCCCC2)nc2ccc(Cc3ccc4nc(N5CCCCC5)cc(C)c4c3)cc12
inactive: [1] 48.7% | [2] -7.05% | [3] -27.9% | [4] -16.4% | [5] -47.4% | [6] 27.5%

O=C(CC/C(CC(=O)c1ccc(Cl)cc1)=N\O)Nc1cccc(Cl)c1
inactive: [1] -31.9% | [2] -2.4% | [3] -6.45% | [4] -3.85% | [5] 0.7% | [6] -11.6%

COc1cccc[n+]1C
inactive: [1] 10.2% | [2] 3.45% | [3] -2.15% | [4] 8.3% | [5] 5.4% | [6] 7.45%

C/C(=N\Nc1ccc([N+](=O)[O-])cn1)c1ccccn1
inactive: [1] 31.2% | [2] -10.2% | [3] 25.4% | [4] 5.6% | [5] 12.2% | [6] -1.3%

O=C(O)c1cc(-c2ccc(-c3ccccc3)cc2)nc2cc3ccccc3cc12
inactive: [1] -15.7% | [2] -3.9% | [3] -2.15% | [4] -20.6% | [5] -54.9% | [6] 22%

C=C(C(=O)O)C1CC[C@@]2(C)CCC[C@@](C)(O)C2C1 (stereo partly drawn)
inactive: [1] 21.1% | [2] -5.8% | [3] -7.75% | [4] 10.8% | [5] -3.35% | [6] 25.6%

c1ccc(CNn2nnc3ccccc32)cc1
inactive: [1] 16.6% | [2] -14.4% | [3] 7.25% | [4] 3.15% | [5] -2.95% | [6] 21.9%

CN(c1ccccc1)c1nc(=[N+](C)C)ss1
inactive: [1] 35.4% | [2] 26.5% | [3] 17% | [4] 24.1% | [5] 4.3% | [6] 31.8%

CNC(CC(=O)O)C(=O)O (stereo not drawn)
inactive: [1] -0.4% | [2] -3.95% | [3] -14.6% | [4] -15.1% | [5] 2.5% | [6] -3.05%

CCCCNCC#N
inactive: [1] 20.4% | [2] -10.7% | [3] -0.85% | [4] 7.4% | [5] 5.15% | [6] 3.95%

CN1CCN(C(=S)N(C)C(=O)c2ccc(Cl)cc2)CC1
inactive: [1] 13.3% | [2] -20.1% | [3] -20.3% | [4] 19.1% | [5] -22.9% | [6] -9.65%

O=[N+]([O-])c1ccc(Nc2ccccc2)c2nonc12
inactive: [1] -22.2% | [2] 4.45% | [3] -0.1% | [4] 26.4% | [5] 13.8% | [6] 29.4%

N#Cc1ccccc1Br
inactive: [1] 21.4% | [2] -19.8% | [3] 21.1% | [4] 11.8% | [5] 11.8% | [6] 29.8%

CC1/C(=N/O)CC(c2ccccc2)N(N=O)C1c1ccccc1 (stereo not drawn)
inactive: [1] 62.8% | [2] 46.2% | [3] 57.5% | [4] 18.8% | [5] 13.6% | [6] 46%

Cn1cncc1CC1COC(=O)C1C(O)c1ccccc1 (stereo not drawn)
inactive: [1] 11% | [2] 8.45% | [3] -14.2% | [4] -1.5% | [5] -26.9% | [6] -53.9%

CC1(C(=O)O)CCC2(C)CCC3(C)C(=CC(=O)C4C5(C)CCC(OC6OC(C(=O)O)C(O)C(O)C6OC6OC(C(=O)O)C(O)C(O)C6O)C(C)(C)C5CCC43C)C2C1 (stereo not drawn)
inactive: [1] 13.6% | [2] 3.95% | [3] -2.25% | [4] 24.8% | [5] 15.8% | [6] 19.2%

CCCOC1(C)Oc2cc3c(cc2C(c2cc(OC)c(OC)c(OC)c2)C1C)OCO3 (stereo not drawn)
inactive: [1] 10.3% | [2] 2.7% | [3] -4.4% | [4] 45.4% | [5] 18.6% | [6] 14.7%

CN(C)S(=O)(=O)c1ccc(NC(=O)OC2CCCC2)cc1
inactive: [1] 12.9% | [2] 3.7% | [3] 6.8% | [4] 33.2% | [5] 24.6% | [6] 0.35%

NC(C(=O)O)c1ccccc1C(=O)O (stereo not drawn)
inactive: [1] -21.4% | [2] -19.9% | [3] -13.4% | [4] 0.8% | [5] -7.8% | [6] -21.9%

O=C(CC(c1ccccc1)C1CCCN(c2ccccc2)S1(=O)=O)c1ccccc1 (stereo not drawn)
inactive: [1] 26.6% | [2] 1.2% | [3] 11.1% | [4] 16.9% | [5] -3.05% | [6] 23.1%

CC(=O)c1ccccc1NCC(=O)Nn1cnc2ccc(S(=O)(=O)Nc3ccccc3C(C)=O)cc2c1=O
inactive: [1] 7.25% | [2] -21.3% | [3] 12.9% | [4] 18.6% | [5] 11.5% | [6] 7.6%

Cn1nnnc1CCO
inactive: [1] -9.45% | [2] 7.05% | [3] -13.4% | [4] -0.55% | [5] 2.9% | [6] -8.55%

O=c1cc2n(c(=O)n1Cc1ccccc1)CCC2
inactive: [1] 10.9% | [2] 4.25% | [3] 1.55% | [4] 1.5% | [5] -3.9% | [6] -6%

CC(C)=NNC(=O)c1n[nH]c(C)c1N=NN(C)C
inactive: [1] 12.5% | [2] -23.4% | [3] 6.5% | [4] -0.65% | [5] -9.4% | [6] 20.5%

CCOC(=O)CC(c1ccccc1)C(C#N)(c1ccccc1)N(C)C (stereo not drawn)
inactive: [1] 27.9% | [2] 19.5% | [3] 40.8% | [4] 18% | [5] 30.4% | [6] 33.5%

Nc1ccc(SCCC(=O)O)cc1
inactive: [1] 18.9% | [2] 0.7% | [3] -0.25% | [4] 2.1% | [5] 5.95% | [6] -13.3%

O=C(O)c1cc(-c2ccccc2Cl)nc2cc3ccccc3cc12
inactive: [1] -14.4% | [2] -19.7% | [3] 4.45% | [4] 14.1% | [5] -6.05% | [6] 0.8%

CCOC(=O)C(C)N1CCCCCCC1 (stereo not drawn)
inactive: [1] -19.9% | [2] -13.5% | [3] -2.3% | [4] -26.2% | [5] -6.15% | [6] -0.8%

COc1cccc(-c2nc(SCC(N)=O)[nH]c(=O)c2C#N)c1
inactive: [1] 6.25% | [2] 1.8% | [3] 13.5% | [4] 12% | [5] 17.5% | [6] 14.2%

CC(C)=CC1CCc2ccccc2N1S(=O)(=O)c1ccc(C)cc1 (stereo not drawn)
inactive: [1] 31.8% | [2] 0.25% | [3] -14.9% | [4] -8.7% | [5] -31.7% | [6] -22.6%

Cc1cc(C)c(C)c(C)c1C
inactive: [1] 17.6% | [2] -8.15% | [3] 14.8% | [4] 2.55% | [5] -3.6% | [6] 20.6%

N#CC(N)c1ccc(OCCCCCCCCCCOc2ccc(C(N)C#N)cc2)cc1 (stereo not drawn)
inactive: [1] 1.5% | [2] 2.65% | [3] -27.2% | [4] -7.8% | [5] -17.4% | [6] -20.8%

O=[N+]([O-])c1ccc(Cn2on2-c2ccccc2)cc1
inactive: [1] 8.55% | [2] 21.1% | [3] 9.1% | [4] -16.7% | [5] 24.4% | [6] -23.9%

CC(=O)OCC1Cn2c(c(-c3ccccc3)c(=O)[nH]c2=S)O1 (stereo not drawn)
inactive: [1] -9.15% | [2] 14.5% | [3] 5.95% | [4] -1.95% | [5] -6.35% | [6] 8.25%

Clc1ccc(C(=C=C(c2ccccc2)c2ccccc2)c2ccc(Cl)cc2)cc1
inactive: [1] 33.7% | [2] 13.8% | [3] -4.4% | [4] 20.7% | [5] 5.55% | [6] 25.9%
